Laboratory results as given in ChEMBL document CHEMBL1157539, “Thousands of chemical starting points for antimalarial lead identification” (Nature, 2010).

Experiments:
Type in all cases: functional
[1] = system: Plasmodium falciparum; test: GSK_TCMDC: Inhibition of Plasmodium falciparum 3D7 in whole red blood cells, using parasite LDH activity as an index of growth. Test compounds present at 2uM
[2] = system: Plasmodium falciparum; test: GSK_TCMDC: Inhibition of Plasmodium falciparum Dd2 in whole red blood cells, using parasite LDH activity as an index of growth. Test compounds present at 2uM
[3] = system: HepG2; test: GSK_TCMDC: Percent inhibition of human HepG2 cell line. Test compounds present at 10uM.

OC(CNc1ccnc(Nc2cccc(Cl)c2)n1)c1cccc(C(F)(F)F)c1 (stereo not given)
Inhibition [1]: 100% | Inhibition [2]: 98% | Inhibition [3]: 11%

O=C(Nc1cccc(C(F)(F)F)c1)Nc1cc(F)c(F)cc1Cl
Inhibition [1]: 83% | Inhibition [2]: 98% | Inhibition [3]: 0%

CN1CCN(CCCN(Cc2cccc(-c3cccc(CNCc4ccc5c(c4)OCO5)c3)c2)C(=O)CCC2CCCC2)CC1.O=C(O)C(F)(F)F
Inhibition [1]: 98% | Inhibition [2]: 80% | Inhibition [3]: 85%

COc1cc(N(Cc2ccccc2C)S(=O)(=O)Cc2ccccc2[N+](=O)[O-])c(OC)cc1Cl
Inhibition [1]: 94% | Inhibition [2]: 44% | Inhibition [3]: 16%

Cc1cc(-c2ccc3c(c2)CCN(CCC2CCC(NC(=O)/C=C/c4cccc(Cl)c4)CC2)CC3)on1.Cl (stereo not given)
Inhibition [1]: 100% | Inhibition [2]: 49% | Inhibition [3]: 16%

CCn1ccc2c(N3CCCS3(=O)=O)cc(C(=O)N[C@@H](Cc3ccccc3)[C@H](O)CNC(C)(C)c3cccc(OC)c3)cc21
Inhibition [1]: 99% | Inhibition [2]: 98% | Inhibition [3]: 20%

CNCCNCc1cccc(-c2ccc(-c3nc4cccc(C)c4[nH]3)cc2)c1.O=C(O)C(F)(F)F
Inhibition [1]: 98% | Inhibition [2]: 21% | Inhibition [3]: 17%

O=C(C1COc2ccccc2O1)N(CCCn1ccnc1)Cc1csc(-c2ccc(CNCc3ccccc3)cc2)n1.O=C(O)C(F)(F)F (stereo not given)
Inhibition [1]: 100% | Inhibition [2]: 18% | Inhibition [3]: 15%

COc1c(C2CCN(CCCCNC(=O)c3ccc(-c4ccc(C#N)cc4)cc3)CC2)ccc2c1C(C)(C)CCC2(C)C
Inhibition [1]: 100% | Inhibition [2]: 86% | Inhibition [3]: 98%

COc1ccc(C=CC(=O)Nc2ccc(N3CCCC3)cc2)cc1.Cl
Inhibition [1]: 81% | Inhibition [2]: 9% | Inhibition [3]: 0%

O=C(Nc1cccc(F)c1)c1ccc(C(=O)NC2CCN(CC3CCCCC3)C2)cc1.O=C(O)C(F)(F)F (stereo not given)
Inhibition [1]: 96% | Inhibition [2]: 15% | Inhibition [3]: 16%

C(=NN=c1cc(-c2ccccc2)[nH]c2ccccc12)c1cccnc1
Inhibition [1]: 87% | Inhibition [2]: 13% | Inhibition [3]: 23%

CCCN(CCC)CC(O)COc1ccccc1C(=O)Nc1ccccc1 (stereo not given)
Inhibition [1]: 92% | Inhibition [2]: 95% | Inhibition [3]: 6%

O=C(Nc1ccc2c(c1)CCN2C1CCN(Cc2ccc(F)cc2Cl)C1)c1ccco1 (stereo not given)
Inhibition [1]: 97% | Inhibition [2]: 96% | Inhibition [3]: 4%

Cc1cc(Nc2ncc(C#N)c(Nc3ccccc3C(N)=O)n2)ccc1N1CCN(C)CC1.Cl
Inhibition [1]: 94% | Inhibition [2]: 94% | Inhibition [3]: 99%

CC1(CCN2CCC(c3c[nH]c4cnccc34)CC2)CCCc2c(Br)cccc2C1=O.Cl (stereo not given)
Inhibition [1]: 100% | Inhibition [2]: 66% | Inhibition [3]: 14%

COc1ccc2nccc(NC(=O)OC3CCC(NCc4ccc5c(n4)NC(=O)CS5)CC3)c2c1 (stereo not given)
Inhibition [1]: 98% | Inhibition [2]: 39% | Inhibition [3]: 9%

Cc1c(CCC#N)c(NCc2ccccc2)n2c(nc3ccccc32)c1C#N
Inhibition [1]: 100% | Inhibition [2]: 99% | Inhibition [3]: 16%

Cc1cc(NC(=O)NCCN2CCC(NS(=O)(=O)c3ccccc3Cl)C2)c2ccccc2n1 (stereo not given)
Inhibition [1]: 97% | Inhibition [2]: 43% | Inhibition [3]: 1%

Cc1ccc(/C=C/C(=O)NCCCCCN2CCN(C(=O)Nc3ccc(Cl)c(C(F)(F)F)c3)CC2)cc1
Inhibition [1]: 93% | Inhibition [2]: 0% | Inhibition [3]: 10%

Fc1ccc2[nH]c(-c3cccc(-c4cccc(CNCC5CCCO5)c4)c3)nc2c1.O=C(O)C(F)(F)F (stereo not given)
Inhibition [1]: 99% | Inhibition [2]: 94% | Inhibition [3]: 40%

CCOc1ccc(C2CCN(CCCCNC(=O)c3ccc(NC(=O)c4ccc(Cl)cc4)cc3)CC2)c(Cl)c1
Inhibition [1]: 100% | Inhibition [2]: 96% | Inhibition [3]: 32%

CC(C)NCc1cccc(-c2cccc(-c3nc4cc(F)ccc4[nH]3)c2)c1.O=C(O)C(F)(F)F
Inhibition [1]: 100% | Inhibition [2]: 85% | Inhibition [3]: 20%

C=Cc1ccccc1C1(O)CCN(CCCCNC(=O)c2ccc(-c3ccc(C#N)cc3)cc2)CC1
Inhibition [1]: 88% | Inhibition [2]: 64% | Inhibition [3]: 27%

Nc1cccc(CNCc2ccc(-c3ccc(-c4nc5cc(F)ccc5[nH]4)s3)cc2)c1.O=C(O)C(F)(F)F
Inhibition [1]: 100% | Inhibition [2]: 93% | Inhibition [3]: 12%

Cc1ccc2c(Cl)c(C(=O)N3CC(C)OC(C)C3)sc2c1 (stereo not given)
Inhibition [1]: 100% | Inhibition [2]: 98% | Inhibition [3]: 4%

O=C(Nc1ccnc(N2CC3CC2CN3Cc2cccc(O)c2)c1)c1ccc(F)cc1.O=C(O)C(F)(F)F (stereo not given)
Inhibition [1]: 92% | Inhibition [2]: 0% | Inhibition [3]: 2%

Cc1cccc(CN2CCCN(Cc3ccc(C(=O)Nc4ccc(C(C)(C)C)cc4)cc3)CC2)c1.O=C(O)C(F)(F)F
Inhibition [1]: 97% | Inhibition [2]: 4% | Inhibition [3]: 57%

CS(=O)(=O)N1CC2(CCN(CCC(NC(=O)NCc3ccc(Cl)c(Cl)c3)c3ccc(Cl)c(Cl)c3)CC2)c2ccccc21 (stereo not given)
Inhibition [1]: 89% | Inhibition [2]: 59% | Inhibition [3]: 19%

Cc1ccc2c(=O)cc(CCc3cccc(F)c3F)n(CC(=O)N(Cc3ccc(-c4ccc(C(F)(F)F)cc4)cc3)C3CCN(C)CC3)c2n1.O=C(O)C(O)C(O)C(=O)O
Inhibition [1]: 86% | Inhibition [2]: 76% | Inhibition [3]: 49%

Cc1c(CNCCCNc2cc(=O)c3ccccc3[nH]2)sc(/C=N/O)c1Br.Cl
Inhibition [1]: 82% | Inhibition [2]: 0% | Inhibition [3]: 0%

Nc1nc(-c2ccc3c(Nc4ccc(F)c(Cl)c4)ccnc3c2)cs1
Inhibition [1]: 100% | Inhibition [2]: 88% | Inhibition [3]: 13%

CCNc1cc(C(=O)N[C@@H](Cc2ccccc2)[C@H](O)CNC(C)(C)Cc2cccc(Cl)c2)cc(N2CCCCS2(=O)=O)c1.Cl
Inhibition [1]: 97% | Inhibition [2]: 74% | Inhibition [3]: 17%

CCc1cn2c3c(cc(C(=O)N[C@@H](Cc4cccc(F)c4)[C@H](O)CNC4CCCCC4)cc13)N(C)S(=O)(=O)CC2.O=CO
Inhibition [1]: 99% | Inhibition [2]: 99% | Inhibition [3]: 5%

Cc1cc(NCCC(=O)Nc2ccccc2)nc(NCCc2ccccc2)n1.O=C(O)C(F)(F)F
Inhibition [1]: 99% | Inhibition [2]: 8% | Inhibition [3]: 0%

Nc1nccc2ccc(-c3ccc(Oc4ccccc4)cc3)cc12.O=C(O)C(F)(F)F
Inhibition [1]: 98% | Inhibition [2]: 80% | Inhibition [3]: 36%

COc1ccccc1C1CCN(C2CCC(NC(=O)/C=C/c3cccc(C(F)(F)F)c3)CC2)CC1 (stereo not given)
Inhibition [1]: 99% | Inhibition [2]: 34% | Inhibition [3]: 38%

Br.CCCCCCCCn1ccc(=N)cc1
Inhibition [1]: 91% | Inhibition [2]: 84% | Inhibition [3]: 49%

CN1CCCC(COc2cc3c(cc2Br)CCN3C(=O)Nc2ccc(-c3ccncc3)c(Cl)c2)C1 (stereo not given)
Inhibition [1]: 100% | Inhibition [2]: 96% | Inhibition [3]: 99%

c1ccc2c3c(ccc2c1)Sc1c(ccc2ccccc12)N3
Inhibition [1]: 92% | Inhibition [2]: 31% | Inhibition [3]: 0%

O=C(C=Cc1ccc(Cl)c(Cl)c1)NCCCCCN1CCC(CCCNC(=O)c2ccc3c(c2)OCO3)CC1
Inhibition [1]: 98% | Inhibition [2]: 64% | Inhibition [3]: 38%

O=C(Nc1ccc(C(=O)Oc2ccc(-c3ccccc3)cc2)cc1)N[C@@H](Cc1ccc(O)cc1)C(=O)NC1CCN(Cc2ccc(O)cc2)C1.O=C(O)C(F)(F)F (stereo not given in full)
Inhibition [1]: 94% | Inhibition [2]: 60% | Inhibition [3]: 0%

COc1cccc(-c2cnc(N)c(-c3nc4cc(Cl)c(F)cc4[nH]3)c2)c1
Inhibition [1]: 100% | Inhibition [2]: 26% | Inhibition [3]: 37%

Cc1cccc2nc(-c3cccc(-c4ccc(NC(=O)CC5NC(=O)c6ccccc65)cc4)c3)[nH]c12 (stereo not given)
Inhibition [1]: 100% | Inhibition [2]: 67% | Inhibition [3]: 30%

COc1ccc(NS(=O)(=O)c2ccc(C(=O)Nc3ccc(OC(F)(F)F)cc3)cc2)cc1N1CCN(CC2CC2)CC1.O=C(O)C(F)(F)F
Inhibition [1]: 89% | Inhibition [2]: 0% | Inhibition [3]: 18%

COC(=O)c1cccc(NC(=O)NC2CCN(c3ccnc(NCc4ccc(F)cc4)n3)CC2)c1
Inhibition [1]: 93% | Inhibition [2]: 39% | Inhibition [3]: 29%

CCCC(CNCc1cccc(SC(F)(F)F)c1)CNc1cc(=O)c2ccccc2[nH]1 (stereo not given)
Inhibition [1]: 100% | Inhibition [2]: 87% | Inhibition [3]: 5%

O=C(O)C(F)(F)F.OCCN1CCN(Cc2ccc(-c3cccc(-c4nc5cc(C(F)(F)F)ccc5[nH]4)c3)cc2)CC1
Inhibition [1]: 99% | Inhibition [2]: 83% | Inhibition [3]: 29%

Cc1nc(N)nc(N)c1-c1ccc(Br)c([N+](=O)[O-])c1
Inhibition [1]: 95% | Inhibition [2]: 2% | Inhibition [3]: 64%

Cc1ccc(-c2nc(Nc3ccncc3)c3ccccc3n2)s1
Inhibition [1]: 95% | Inhibition [2]: 34% | Inhibition [3]: 6%

COCC(C)n1c(SCC(=O)Nc2cc(C(F)(F)F)ccc2Cl)nc2ccccc2c1=O (stereo not given)
Inhibition [1]: 97% | Inhibition [2]: 96% | Inhibition [3]: 3%

COc1ccc(-c2cccc(NC(=O)c3ccc(C#N)cc3)c2)cc1CN(C)CCN(C)C.O=C(O)C(F)(F)F
Inhibition [1]: 90% | Inhibition [2]: 18% | Inhibition [3]: 14%

CCc1c(CCNCCCCCNCCc2ccc(OC)c(OC)c2CC)ccc(OC)c1OC.Cl
Inhibition [1]: 100% | Inhibition [2]: 1% | Inhibition [3]: 59%

O=C(NC1CC1)c1ccc(N2CCCC(COc3ccccc3F)C2)nc1 (stereo not given)
Inhibition [1]: 87% | Inhibition [2]: 92% | Inhibition [3]: 8%

COc1ccc(C=NN=c2cc[nH]c3ccccc23)c2ccccc12
Inhibition [1]: 100% | Inhibition [2]: 98% | Inhibition [3]: 27%

O[C@H]1[C@H](OCc2ccc(-c3ccccc3)cc2)CC[C@@H]1N1CCCCC1
Inhibition [1]: 96% | Inhibition [2]: 100% | Inhibition [3]: 9%

COc1ccc(NC(=O)/C=C/c2ccccc2Cl)cc1OCCN1CCC(NCc2cccnc2)CC1
Inhibition [1]: 100% | Inhibition [2]: 88% | Inhibition [3]: 12%

COc1ccc2ncc(C#N)c(CCN3C4CCC3CC(NCc3ccc5c(n3)NC(=O)CS5)C4)c2c1.Cl (stereo not given)
Inhibition [1]: 95% | Inhibition [2]: 27% | Inhibition [3]: 6%

COc1ccc(S(=O)(=O)NCCC2CCN(CCCCCNC(=O)C=Cc3ccc(Cl)c(Cl)c3)CC2)cc1
Inhibition [1]: 87% | Inhibition [2]: 0% | Inhibition [3]: 36%

Cc1ncsc1CCN1C(=O)CC2(C1=O)C(=O)N(Cc1ccccc1)c1ccc(Cl)cc12 (stereo not given)
Inhibition [1]: 86% | Inhibition [2]: 46% | Inhibition [3]: 0%
